Measured values as given in PubChem BioAssay AID1053117 (Broad Institute, 2014).
Entries with a potency or affinity are not part of this list. Activity calls are given as the source filed them.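 How the source made its calls: active means compounds lowering cell ATP signal with a fitted half-effect dose at most twice the top valid dose; inconclusive means flat curve with 30 to 70% signal loss, or bad fit; inactive means wrong direction, flat within 30%, or weaker than limit.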

test: HEK293 cell cytotoxicity, dose response, cytotoxicity control, cherry-picks, set 5 (AID 1053117); settings: HEK293T viability, CellTiter-Glo ATP luminescence, 72 h; series mostly up to 26 µM;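 further: more negative means greater loss of ATP signal and more cytotoxicity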

SMILES	outcome
Cc1cc(C)n2ncc(C(=O)NCc3ccc(Cl)cc3)c2n1	inactive
N#C[C@@H]1[C@H](c2ccccc2C2=CCCCC2)[C@H](CO)N1S(=O)(=O)c1ccccc1	inactive
COC(=O)c1c(NC(=O)CN2CCN(c3ccccc3Cl)CC2)sc(C)c1C	inactive
COc1ccc(CN(C2CCCC2)S(=O)(=O)c2ccc(-n3cnnn3)cc2)cc1OC	inactive
O=C(Nc1nc(-c2ccncc2)cs1)C1COc2ccccc2O1 (centres undefined)	inactive
CCCc1cc(C(=O)OC)c(NC(=O)CCC(=O)O)s1	inactive
CCCCOc1ccc(C(C)NC(=O)C2CCCN(S(=O)(=O)CCC)C2)cc1 (centres undefined)	inactive
O=C(CSc1nc2ncc(Cl)cc2[nH]1)c1c[nH]c2ccccc12	inactive
COc1ccccc1CNc1nc(NCc2cnc(C)cn2)c2sccc2n1	inactive
CCOC(=O)c1nnn(-c2ccc(OC)cc2)c1N	inactive
Cc1ccc(C(O)c2ncc(-c3cccc4ccccc34)[nH]2)cc1F (centres undefined)	inactive
C[C@@H]1CN([C@@H](C)CO)C(=O)c2cc(-c3ccncc3)cnc2O[C@@H]1CN(C)C(=O)Cc1cccnc1	inactive
N#C[C@H]1[C@@H](c2ccccc2C2=CCCCC2)[C@@H](CO)N1S(=O)(=O)c1ccccc1	inactive
COc1ccccc1N(CC(=O)N(CC(C)C)CC(C)C)S(=O)(=O)c1cccs1	inactive
COCC(=O)Nc1ccc2c(c1)C(=O)N(C)[C@H]1CC[C@@H](CC(=O)NCc3ccccc3Cl)O[C@@H]1CO2	inactive
Cc1ccc(S(=O)(=O)N2CC[C@H]3[C@H](CO)Nc4ccc(-c5cccc(C(=O)N(C)C)c5)cc4[C@H]32)cc1	inactive
CO[C@H]1CN(C)C(=O)c2cc(NC(C)=O)ccc2OC[C@@H](C)N(C(=O)CN2CCOCC2)C[C@H]1C	inactive

SMILES	outcome
O=C(NCCS(=O)(=O)N1CCN(c2ccc(F)cc2)CC1)c1ccc(Br)o1	inactive
O=C(C[C@@H]1C[C@@H]2c3cc(NC(=O)c4ccc5c(c4)OCO5)ccc3O[C@@H]2[C@@H](CO)O1)NCc1ccc(Oc2ccccc2)cc1	inactive
COCC(=O)Nc1ccc2c(c1)C(=O)N(C)[C@H]1CC[C@H](CC(=O)NCc3ccccc3Cl)O[C@@H]1CO2	inactive
COCC(=O)Nc1ccc2c(c1)C(=O)N(C)[C@@H]1CC[C@@H](CC(=O)NCc3ccccc3Cl)O[C@H]1CO2	inactive
N#C[C@H]1[C@H](c2ccccc2C2=CCCCC2)[C@H](CO)N1S(=O)(=O)c1ccccc1	inactive
C[C@H]1CN([C@@H](C)CO)C(=O)c2cc(NC(=O)C3CCCCC3)ccc2O[C@H]1CN(C)Cc1ccc(-c2ccccc2)cc1	inactive
C[C@@H]1CN([C@H](C)CO)C(=O)c2cc(NC(=O)CCCN(C)C)ccc2O[C@@H]1CN(C)Cc1ccc(-c2ccccc2)cc1	inactive
COc1cccc(S(=O)(=O)N2CC[C@@H]3[C@H]2c2cc(-c4ccc(C#N)cc4)ccc2N[C@@H]3CO)c1	inactive
CO[C@@H]1CN(C)C(=O)c2cc(NC(=O)Nc3ccc(Cl)c(Cl)c3)ccc2OC[C@H](C)NC[C@@H]1C	inactive
CCOC(=O)c1cnc(SCc2nc(N)nc(Nc3ccc(OC)cc3)n2)nc1N	inactive
CN(C)C(=O)c1ccc(-c2ccc3c(c2)[C@H]2[C@H](CCN2C(=O)c2ccc(F)cc2)[C@H](CO)N3C)cc1	inactive
O=C(Nc1ccccc1F)N1C[C@@H]2[C@H](c3ccccc31)[C@H](CO)N2C(=O)C1CC1	inactive
COC(=O)C[C@H]1CC[C@@H]2[C@H](COc3ccc(NC(=O)Cc4cccs4)cc3C(=O)N2C)O1	inactive
COC(=O)C[C@@H]1CC[C@H]2[C@H](COc3ccc(NC(=O)Cc4cccs4)cc3C(=O)N2C)O1	inactive
C[C@@H]1CN([C@@H](C)CO)C(=O)c2cc(-c3ccccc3)cnc2O[C@@H]1CN(C)Cc1ccccc1	inactive
CN(C)c1ccc(-c2ccnc3c2CC(C)(C(=O)NCC2CC2)O3)cc1 (centres undefined)	inactive
Cc1cccc(NC(=O)Nc2ccc(S(=O)(=O)Nc3onc(C)c3C)cc2)c1	inactive
